Assay [1] is described as follows: AP1 Signaling Pathway (AID 357).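 Also: ME-180 reporter cells stimulated with EGF at its EC50 level; % is scaled to controls: 0 for no effect and ±100 for the full control effect.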 The conditions noted are these: ME-180 AP-1-bla reporter, EGF-induced, beta-lactamase ratio, 5 h; at 17.2 µM (top of the series) unless noted. In short, it runs like this:
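Modulation of EGF-driven AP-1 transcription was assessed with a beta-lactamase reporter in ME-180 cells. Compound and EC50 EGF were co-incubated 5 hours at 37 °C before 2.5-hour CCF4 loading at room temperature and dual-emission reading.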

Assay [2] can be described thus: NFAT Signaling Pathway (AID 444).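 Also: carbachol stimulus at about its EC50 of 1 µM final; % is scaled to controls: 0 for no effect and ±100 for the full control effect.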 To be noted: Jurkat NFAT-bla M1, carbachol, beta-lactamase ratio, 5 h; at 17.2 µM (top of the series) unless noted. In short, it runs like this: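 Jurkat cells with NFAT-driven β-lactamase reporter and co-expressed M1 receptor, stimulated with carbachol (final 1 uM, ~EC50), compound titration, 5 h at 37 °C. CCF4 loaded 1 h at RT; 460/530 nm ratio gave %activity and AC50.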

The nature of assay [3]: Stat Signaling Pathway (AID 446).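 Also: ME-180 cervical cancer cells given 40 pM IL-6 alongside compound; SIE-controlled beta-lactamase reporter measured as 460/530 nm FRET emission ratio; % is scaled to controls: 0 for no effect and ±100 for the full control effect.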 To be noted: ME-180 SIE beta-lactamase reporter, IL-6 stimulated, 5 h; at 17.2 µM (top of the series) unless noted. In short, it runs like this: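 Reporter line: ME-180 cervical carcinoma, SIE-beta-lactamase. Treatment: compound with 40 pM IL-6, 5 hrs, 37 C, in low-serum OPTI-MEM with 10 mM HEPES pH 7.3. Detection: 460/530 nm fluorescence.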

The target of assay [4] is Glucocorticoid receptor (Homo sapiens) (UniProt P04150). As to the kind of experiment: GR-GFP Redistribution (AID 450;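 active = compounds whose dose series gives a full or clear partial fitted curve of increased nuclear translocation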; also: potency is read from the fitted curve at half-maximal effect).
Sequence of Glucocorticoid receptor (Homo sapiens) (P04150 whole entry, looked up): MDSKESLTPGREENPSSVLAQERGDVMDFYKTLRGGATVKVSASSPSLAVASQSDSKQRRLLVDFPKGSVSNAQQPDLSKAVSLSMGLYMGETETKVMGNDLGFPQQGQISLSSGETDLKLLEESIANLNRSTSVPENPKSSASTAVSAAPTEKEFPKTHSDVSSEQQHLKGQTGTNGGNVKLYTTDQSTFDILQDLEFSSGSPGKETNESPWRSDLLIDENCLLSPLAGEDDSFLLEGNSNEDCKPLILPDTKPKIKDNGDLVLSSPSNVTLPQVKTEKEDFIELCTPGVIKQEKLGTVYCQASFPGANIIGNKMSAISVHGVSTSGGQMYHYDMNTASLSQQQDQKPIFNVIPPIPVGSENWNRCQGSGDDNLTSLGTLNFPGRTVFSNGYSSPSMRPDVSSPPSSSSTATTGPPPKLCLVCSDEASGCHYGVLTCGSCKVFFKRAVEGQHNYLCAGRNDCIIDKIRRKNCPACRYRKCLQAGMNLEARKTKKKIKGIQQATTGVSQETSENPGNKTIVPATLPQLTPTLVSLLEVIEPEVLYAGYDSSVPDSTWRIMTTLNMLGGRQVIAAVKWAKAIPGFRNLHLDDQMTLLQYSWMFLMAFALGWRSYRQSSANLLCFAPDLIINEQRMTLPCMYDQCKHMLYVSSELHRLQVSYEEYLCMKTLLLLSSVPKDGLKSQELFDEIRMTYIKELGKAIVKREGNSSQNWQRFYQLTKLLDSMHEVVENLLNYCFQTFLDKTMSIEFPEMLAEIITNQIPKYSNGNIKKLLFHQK
The nature of assay [5]: qHTS Assay for Identification of Small Molecule Agonists for Hypoxia Response Element Signaling Pathway (AID 914; active = well fitted activation curve with a large enough effect in the signal ratio, with a control signal flat, not every such curve was filed as active; the % refers to the signal ratio; also: potency is read from the fitted curve at half-maximal effect; as to activation: % of control where 0% means no effect). The conditions noted are these: ME-180 (cervical carcinoma) HRE-bla reporter, beta-lactamase ratio, CoCl2, 17 h; activation: stronger effect = higher value. In a few lines:
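Positive modulation of EC50 CoCl2-induced hypoxia response element signaling is measured in ME-180 cells with a beta-lactamase reporter. Compounds are titrated, incubation runs 17 hours, and %Activity derives from the blue/green ratio.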
In general terms: Quantitative high-throughput screening tests each substance at several concentrations.

In assay [6] the target is 3',5'-cyclic-AMP phosphodiesterase 4B (Homo sapiens) (UniProt Q07343). As to the kind of experiment: qHTS Assay for Inhibitors of PDE-IV (AID 607; active = well fitted activation curve with a large enough effect in the main read-out, with a control signal flat, not every such curve was filed as active; also: % of control where 0% means no effect). In a few lines:
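Cell-based read-out of cAMP via a modified cyclic nucleotide-gated channel and membrane potential dye (535/590 nm) in HEK293 cells expressing PDE4 endogenously. Compounds tested up to 22.9 uM final; 100 uM RO 20-1724 reference.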

Assay [7] is described as follows: qHTS Assay for Identification of Small Molecule Agonists for Thrombopoietin (TPO) Signaling Pathway (AID 917; active = well fitted curve in the direction sought with a large enough effect; an effect the other way counts as inactive or inconclusive; also: % is scaled to controls: 0 for no effect and ±100 for the full control effect). In a few lines:
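Luminescence from a Glycoprotein IIb promoter–driven luciferase reporter served as read-out in murine Ba/F3 cells carrying the human TPO receptor. Cells, deprived of IL-3 overnight, received compounds with 26 pM TPO and were incubated 24 hrs at 37 C.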

The target in assay [8] is Pyruvate kinase (Leishmania mexicana) (UniProt Q27686). As to the kind of experiment: qHTS Validation Assay for Inhibitors of Leishmania Mexicana Pyruvate Kinase (AID 945; active = well fitted curve in the direction sought with a large enough effect; an effect the other way counts as inactive or inconclusive;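 also: 0% = DMSO only neutral control wells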). In a few lines:
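qHTS eight-point titrations against 0.2 nM LmPYK (E451W) in imidazole buffer pH 7.2 with 0.5 mM PEP, 0.1 mM ADP; 1 h, room temperature. Readout: PKLight luminescence, normalized to neutral DMSO wells.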

For assay [9], the target named is Pyruvate kinase PKM (Homo sapiens) (UniProt P14618). As to the kind of experiment: qHTS Assay for Activators of Human Muscle Pyruvate Kinase (AID 954; active = well fitted curve in the direction sought with a large enough effect, not every such curve was filed as active;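 also: 0% = uninhibited enzyme and -100% = no enzyme or full thiadiazolimine inhibition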). In short, it runs like this:
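Human PKM2 activity is measured as ATP generation, detected by luciferase-coupled luminescence. The enzyme (0.1 nM) acts on 0.5 mM PEP and 0.1 mM ADP for 1 h at ambient temperature; data are normalized to uninhibited and full-inhibition wells.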

Assay [10] concerns the target Alpha-galactosidase A (Homo sapiens) (UniProt P06280). As to the kind of experiment: Counterscreen for Glucocerebrosidase Inhibitors: qHTS Assay for Human alpha-Galactosidase at pH 4.5 (AID 992; active = well fitted curve in the direction sought with a large enough effect; an effect the other way counts as inactive or inconclusive; also: 0% is about no effect). In a few lines: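 Quantitative HTS: compounds tested from 0.7 nM up to 77 uM against 2 nM enzyme with 80 uM 4-MU alpha-D-galactopyranoside. The 20 min room-temperature reaction is stopped with 1M NaOH/1M glycine, pH 10.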
A general note: Counterscreens check selectivity or assay interference.

The target of assay [11] is alpha-glucosidase (Oryza sativa, rice) (UniProt Q653V4). As to the kind of experiment: Counterscreen for Glucocerebrosidase Inhibitors: qHTS Assay for Rice alpha-Glucosidase at pH 5.0 (AID 997; active = well fitted curve in the direction sought with a large enough effect; an effect the other way counts as inactive or inconclusive;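 also: 0% = full activity with enzyme and -100% = basal without enzyme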). In short, it runs like this: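 Rice alpha-glucosidase (4 nM final) with 400 uM 4-methylumbelliferyl-alpha-D-glucopyranoside in citrate buffer pH 5.0, 20 min at room temperature, stopped at pH 10; fluorescence 365/440 nm, compounds 0.7 nM–77 uM, AC50 from Hill fits.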

The target of assay [12] is Mitogen-activated protein kinase 10 (Mus musculus) (UniProt Q61831). As to the kind of experiment: JNK3 AlphaScreen Assay (AID 530). In a few lines: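 Pre-activated (IL-1β/TNFα) JNK3 in HepG2 lysates phosphorylates biotin-GST-cJun(1-79), 10 uM ATP; anti-phospho-cJun(Ser73) AlphaScreen read at room temperature, pH 7.6 Tris buffer. Compounds pre-incubated 15 min as titrations.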
(In general: In Alpha technology, singlet oxygen from a donor bead excites a nearby acceptor bead.)

Assay [13] addresses Ubiquitin carboxyl-terminal hydrolase 1 (Homo sapiens) (UniProt O94782). As to the kind of experiment: Inhibitors of USP1/UAF1: Pilot qHTS (AID 504865; active = well fitted curve in the direction sought with a large enough effect; an effect the other way counts as inactive or inconclusive;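 also: rhodamine fluorescence freed from ubiquitin-rhodamine substrate followed over time; top concentration of the series differs between compounds; % is scaled to controls: 0 for no effect and ±100 for the full control effect; nearly all actives have a fitted effect of over 35% in size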). In a few lines:
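In 50mM HEPES pH 7.8 containing 0.5mM EDTA, 1mM TCEP, 0.1 mg/ml BSA and 0.01% Tween-20, 1nM USP1/UAF1 is exposed to compound for 15 min, then Ub-Rho (150nM final) is added and fluorescence is read over time.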

These results are taken from PubChem BioAssay (NCATS).

A number with no mark means an inactive call. Results filed as inconclusive are left out. Calls of active or inactive are those of the source. Unless noted, calls follow the shape of the dose curve; as a rule, active = well fitted curve in either direction with a large enough effect (not every such curve was filed as active); inconclusive = small, poorly fitted or top-dose-only effect, or another doubt; inactive = flat fitted curve, though single readings scatter.

Sequence of 3',5'-cyclic-AMP phosphodiesterase 4B (Homo sapiens) (Q07343 whole entry, looked up): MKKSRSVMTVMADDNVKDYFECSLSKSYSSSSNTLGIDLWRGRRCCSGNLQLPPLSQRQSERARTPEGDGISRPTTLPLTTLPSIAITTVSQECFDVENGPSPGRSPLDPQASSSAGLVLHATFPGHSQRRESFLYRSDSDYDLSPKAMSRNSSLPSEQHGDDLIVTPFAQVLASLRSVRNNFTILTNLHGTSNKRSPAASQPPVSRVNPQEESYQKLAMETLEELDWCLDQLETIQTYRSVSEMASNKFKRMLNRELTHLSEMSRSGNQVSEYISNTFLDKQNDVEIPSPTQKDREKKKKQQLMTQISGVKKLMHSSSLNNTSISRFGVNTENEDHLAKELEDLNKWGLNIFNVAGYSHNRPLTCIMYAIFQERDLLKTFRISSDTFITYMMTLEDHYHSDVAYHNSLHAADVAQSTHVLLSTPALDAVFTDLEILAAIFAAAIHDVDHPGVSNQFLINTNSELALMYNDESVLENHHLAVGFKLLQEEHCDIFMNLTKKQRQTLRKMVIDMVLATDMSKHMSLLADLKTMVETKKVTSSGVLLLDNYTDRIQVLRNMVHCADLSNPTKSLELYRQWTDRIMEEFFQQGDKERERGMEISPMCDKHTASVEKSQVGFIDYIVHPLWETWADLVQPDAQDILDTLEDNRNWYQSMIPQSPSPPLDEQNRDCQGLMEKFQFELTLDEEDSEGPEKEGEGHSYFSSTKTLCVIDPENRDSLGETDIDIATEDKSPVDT
Sequence of Ubiquitin carboxyl-terminal hydrolase 1 (Homo sapiens) (O94782 whole entry, looked up): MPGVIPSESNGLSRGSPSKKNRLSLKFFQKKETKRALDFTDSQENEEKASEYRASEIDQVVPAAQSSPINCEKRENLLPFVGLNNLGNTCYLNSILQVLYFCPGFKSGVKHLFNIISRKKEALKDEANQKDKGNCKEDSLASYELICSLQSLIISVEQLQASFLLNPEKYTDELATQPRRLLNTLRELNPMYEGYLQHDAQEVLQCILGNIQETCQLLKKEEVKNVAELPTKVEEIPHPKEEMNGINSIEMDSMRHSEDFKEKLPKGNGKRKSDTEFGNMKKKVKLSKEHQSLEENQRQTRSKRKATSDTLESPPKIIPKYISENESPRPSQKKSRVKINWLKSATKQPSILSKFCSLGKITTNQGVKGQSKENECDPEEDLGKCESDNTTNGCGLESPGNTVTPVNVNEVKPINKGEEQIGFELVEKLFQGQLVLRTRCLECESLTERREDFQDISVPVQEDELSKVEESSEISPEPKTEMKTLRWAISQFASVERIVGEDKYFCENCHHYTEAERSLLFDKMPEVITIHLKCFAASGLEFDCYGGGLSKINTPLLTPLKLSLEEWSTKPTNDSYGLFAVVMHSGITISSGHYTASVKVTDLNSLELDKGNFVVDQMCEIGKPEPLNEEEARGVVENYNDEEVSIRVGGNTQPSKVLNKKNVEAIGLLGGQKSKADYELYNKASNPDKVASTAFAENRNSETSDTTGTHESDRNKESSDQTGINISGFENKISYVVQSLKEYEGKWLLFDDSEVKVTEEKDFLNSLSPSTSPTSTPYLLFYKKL
Sequence of Pyruvate kinase PKM (Homo sapiens) (P14618 whole entry, looked up): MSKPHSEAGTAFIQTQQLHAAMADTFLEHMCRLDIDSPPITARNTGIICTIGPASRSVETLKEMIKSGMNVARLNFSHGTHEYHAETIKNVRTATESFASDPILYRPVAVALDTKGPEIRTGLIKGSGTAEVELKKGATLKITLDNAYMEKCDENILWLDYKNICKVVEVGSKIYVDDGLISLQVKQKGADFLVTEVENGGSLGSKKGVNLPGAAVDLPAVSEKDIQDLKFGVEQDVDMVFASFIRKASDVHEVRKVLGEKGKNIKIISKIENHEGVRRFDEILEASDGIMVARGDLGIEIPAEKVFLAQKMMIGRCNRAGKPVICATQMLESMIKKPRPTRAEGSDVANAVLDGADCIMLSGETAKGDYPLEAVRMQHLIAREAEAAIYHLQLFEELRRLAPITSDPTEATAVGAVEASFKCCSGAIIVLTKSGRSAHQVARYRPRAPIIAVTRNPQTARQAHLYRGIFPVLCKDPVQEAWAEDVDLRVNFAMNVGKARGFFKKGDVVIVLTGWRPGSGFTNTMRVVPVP
Sequence of Alpha-galactosidase A (Homo sapiens) (P06280 whole entry, looked up): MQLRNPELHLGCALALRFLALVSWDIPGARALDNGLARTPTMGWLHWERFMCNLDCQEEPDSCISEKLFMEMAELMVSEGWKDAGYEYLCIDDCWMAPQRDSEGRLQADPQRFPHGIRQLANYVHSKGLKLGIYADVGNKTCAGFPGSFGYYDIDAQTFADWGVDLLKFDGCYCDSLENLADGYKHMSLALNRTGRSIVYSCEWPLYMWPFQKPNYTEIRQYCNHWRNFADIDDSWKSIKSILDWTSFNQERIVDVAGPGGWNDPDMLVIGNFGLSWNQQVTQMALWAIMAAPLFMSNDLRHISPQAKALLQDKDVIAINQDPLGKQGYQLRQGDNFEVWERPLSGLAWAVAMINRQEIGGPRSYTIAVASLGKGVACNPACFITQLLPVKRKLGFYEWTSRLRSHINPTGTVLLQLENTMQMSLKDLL
Sequence of Pyruvate kinase (Leishmania mexicana) (Q27686 2-499 E452W): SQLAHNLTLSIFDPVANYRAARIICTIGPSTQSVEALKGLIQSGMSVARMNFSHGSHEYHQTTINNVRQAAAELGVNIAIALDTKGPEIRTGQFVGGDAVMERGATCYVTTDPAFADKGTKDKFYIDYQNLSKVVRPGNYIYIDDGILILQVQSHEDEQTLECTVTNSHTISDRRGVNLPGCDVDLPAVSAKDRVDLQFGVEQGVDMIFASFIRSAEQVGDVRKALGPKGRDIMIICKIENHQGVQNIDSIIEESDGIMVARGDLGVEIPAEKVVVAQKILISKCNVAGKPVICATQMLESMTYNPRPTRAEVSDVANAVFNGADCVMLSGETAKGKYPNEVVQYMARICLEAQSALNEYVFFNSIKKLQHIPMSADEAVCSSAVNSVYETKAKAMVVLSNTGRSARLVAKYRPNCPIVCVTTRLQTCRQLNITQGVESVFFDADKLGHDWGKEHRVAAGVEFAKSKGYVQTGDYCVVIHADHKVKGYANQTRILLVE

Turning to `CCOc1ccc(/C(O)=C2/C(=O)C(=O)N(CCN(CC)CC)C2c2ccco2)cc1` (stereo not drawn), the results for the activity change, negative = inhibition in assay [1] and in assay [2] were -1.27% and -3.29%, respectively. Also, the activity, negative = inhibition in assay [3] is 6.33%. The Potency in [4] was more than 20.6 µM. In addition, the activation in assay [5] was -14.8%.

With `CN1[C@@H]2CC(OC(=O)[C@@H](CO)c3ccccc3)C[C@H]1[C@H]1O[C@H]12` (stereo partly drawn), the activity change, negative = inhibition in assay [1] is 4.86% [at 38 µM]; in assay [2], -57.6% [at 38 µM] (active). Moreover, the activity, negative = inhibition in assay [3] was 13.4% [at 38 µM]. Moreover, the Potency entry in assay [6], in [7] and in assay [8] was “inactive” each time. In addition, the compound was called inactive in assay [9], in assay [10] and in assay [11].

Regarding `CN(C)c1ccc(C=Nc2cnn(C)c2C(N)=O)cc1`, the activity change, negative = inhibition is -9.71% in assay [1] and 2.44% in [2]. Moreover, the activity, negative = inhibition in [3] was -12.3%. Moreover, the Potency in [4] was more than 20.6 µM. Also, the activation in [5] is -1.16%.

As for `CC(C)CNC(=O)c1c(N)n(/N=C/c2cccnc2)c2nc3ccccc3nc12`, the figures for the activity change, negative = inhibition in assay [1] and in [2] were 9.25% and 329% [activator] (active), respectively. The activity, negative = inhibition in assay [3] is 16.6%. For the same compound, the Potency was more than 20.6 µM in assay [4] and 10 µM (active) in [5].

With `COc1ccc2c(c1OC)C(=O)OC2c1c(O)nc(SC)n(-c2ccccc2)c1=O` (stereo not drawn), the results for the activity change, negative = inhibition in assay [1] and in assay [2] were -1.4% and -5.89%, respectively. The activity, negative = inhibition in [3] is -3%. Further, the Potency in assay [4] was more than 20.6 µM. For the same compound, in assay [5], the activation was 1.25%.

On to `COc1ccccc1C(=O)N1CCN(Cc2ccc3c(c2)OCO3)CC1`, for which the activity change, negative = inhibition in assay [1] was -11.7%; in assay [2] it was -10.5%. Also, the Potency in [4] was more than 20.6 µM.

Turning to `CCOc1ccc(Cn2c(O)cc(=O)[nH]c2=O)cc1`, the activity change, negative = inhibition in [1] was 11.9%; in [2] it was 2.3%. Further, in assay [3], the activity, negative = inhibition is 5.06%. The Potency in assay [4] is more than 20.6 µM. The activation in [5] is 5.51%.

`O=C(NC[C@@H]1CCCCN1)c1cc(OCC(F)(F)F)ccc1OCC(F)(F)F`: the activity change, negative = inhibition in assay [1] is -1.96%; in [2] it was -7.71%. In [3], the activity, negative = inhibition is 4.72%. The Potency entry in assay [12], in [6] and in [13] was “inactive” throughout.
